An excerpt weighted towards active compounds, which were near 2.7% of everything screened.
a7 integrin act: integrin-mediated muscular dystrophy alleviation activation. alpha7betagal myoblasts, beta-gal FDG fluorescence, 48 h. Potency, µM (titrated, usually from 38.3 µM), most hits filed as activators. 0.064% of 350,000 active. AID 624291; also: nearly all actives have a fitted effect of over 60% in size
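alpha7betagal+/- myoblasts (passage 13, 250/well) treated 48 h at 37C with compounds at 1:260 dilution of DMSO stock. Lysed, then beta-galactosidase activity read as FDG fluorescence (ex 480/em 540) after 30 min, with pre-read for autofluorescence.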
GLP1R inv ag: acts as inverse agonist at human GLP-1 receptor; Potency, µM (titrated, usually from 38.3 µM), most hits filed as inhibitors; 1.6% of 410,000 active; AID 624417; P43220; HEK293 GLP-1R CRE-luciferase, luminescence, 24 h; GLP-1R form is constitutively active; also: nearly all actives have a fitted effect of over 55% in size
Target sequence (P43220 whole entry, looked up): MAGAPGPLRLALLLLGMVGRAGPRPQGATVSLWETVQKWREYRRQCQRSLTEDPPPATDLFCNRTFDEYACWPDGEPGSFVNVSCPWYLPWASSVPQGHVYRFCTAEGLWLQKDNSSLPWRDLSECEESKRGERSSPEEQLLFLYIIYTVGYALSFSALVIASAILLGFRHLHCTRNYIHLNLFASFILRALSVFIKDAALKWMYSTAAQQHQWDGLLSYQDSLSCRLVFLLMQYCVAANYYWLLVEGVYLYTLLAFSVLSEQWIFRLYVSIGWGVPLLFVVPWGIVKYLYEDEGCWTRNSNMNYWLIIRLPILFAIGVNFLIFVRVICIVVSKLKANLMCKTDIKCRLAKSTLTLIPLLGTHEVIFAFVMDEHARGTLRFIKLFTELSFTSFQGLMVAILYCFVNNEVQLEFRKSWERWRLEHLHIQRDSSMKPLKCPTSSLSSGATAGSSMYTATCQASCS
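Cells are plated, allowed 12 hours at 37 deg C, then treated with compounds for 24 hr before luciferase detection reagent is added and luminescence is read after 12 min at room temperature. The HEK293 line carries constitutively active GLP-1R with a cAMP-responsive reporter.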
GLP1R ag: activates the human GLP-1 receptor; 0.007% of 380,000 active; HEK293 GLP-1R CRE-luciferase, luminescence, 4-6 h; cells express a hypersensitive GLP-1R form; Potency, µM (doses to about 45.6 µM), hits mostly activators; P43220
HEK293 tox: cytotoxic in the GLP-1 receptor inverse agonist counter-screen. Potency, µM (doses to about 38.3 µM), most hits filed as inhibitors. 0.13% of 410,000 active. HEK293 cAMP-luciferase reporter cells, luminescence, 24 h;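 also: loss of luciferase light is scored as toxicity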
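Compound-treated cells are incubated 24 hr at 37 deg C under 5% CO2 after a 12 hour attachment period, then luciferase detection reagent is added and luminescence is measured following 12 min at room temperature; lowered signal indicates toxicity.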
BRCA1 expr up: increases BRCA1 expression; MCF7-BRCA1-FFLuc reporter, luminescence, 48 h; response scale: scaled: vehicle 0%, 10 µM genistein 100%; AID 624202; Potency, µM (doses to about 46.1 µM), actives largely listed as activators; 1.1% of 380,000 active; also: nearly all actives have a fitted effect of over 80% in size
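Cells: MCF7-BRCA1-FFLuc, 2000/well. Exposure: 48 h, 37 °C, 5% CO2. Read: luminescence, 15 min post-substrate. Controls: genistein 10 microM (maximal activation), DMSO (neutral).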
Of the large screens only hits and unclear results are named; the others gave an inactive call. Calls follow the shape of the dose curve; as a rule, active = well fitted curve in the direction sought with a large enough effect; inconclusive = small, poorly fitted or top-dose-only effect, or another doubt; inactive = no such curve, though single readings can be large; an effect the other way counts as inactive or inconclusive.

C[N+]1(CC(=O)c2c3ccccc3cc3ccccc23)CCOCC1	none (no result: a7 integrin act, GLP1R inv ag, GLP1R ag, HEK293 tox)
Cc1cccc(NC(=O)C2(C)CC3c4ccccc4C2c2ccccc23)c1C (stereo not given)	GLP1R inv ag 10µM
N/C(=N\OC(=O)COc1ccccc1)c1cccnc1	a7 integrin act inconclusive
CN1C(=S)N(c2cccnc2)C(=O)/C1=C\c1ccc(C(C)(C)C)cc1	GLP1R inv ag 11µM
O=C(N/N=C/c1ccc(OC(F)F)cc1OC(F)F)NC1CCCCC1	GLP1R inv ag 4.47µM
O=C(CNc1ccccc1)N/N=C/c1ccc2c(c1)OCO2	GLP1R inv ag inconclusive
COc1ccc2c(c1)/C(=C\c1cccc(/C=C3/C(=O)Nc4ccc(OC)cc43)n1)C(=O)N2	GLP1R inv ag inconclusive, HEK293 tox 2.2µM
COc1ccc(-c2cn3c(n2)sc2cc(C(=O)Nc4cccc(SC)c4)ccc23)cc1	none (no result: a7 integrin act, GLP1R ag, BRCA1 expr up)
COc1ccccc1OCC(=O)NNC(=O)CCCC(=O)NNC(=O)COc1ccccc1OC	none
CCC1CCc2c(sc(NC(=O)C3c4ccccc4Oc4ccccc43)c2C#N)C1 (stereo not given)	none (no result: a7 integrin act, GLP1R ag, BRCA1 expr up)
CCCCc1ccc(C(=O)COC(=O)c2ccc3nc(C)c(C)nc3c2)cc1	none (no result: a7 integrin act, GLP1R inv ag, GLP1R ag, HEK293 tox)
N/C(=N\OC(=O)c1ccc(F)cc1)c1ccccc1	none
CC1=NN(C(=O)c2ccccc2)C(O)(c2ccc(Br)cc2)C1 (stereo not given)	GLP1R inv ag 4µM
O=C(c1ccc2c(=O)n3c(nc2c1)CCCCC3)N1CCN(c2ccc(Cl)cc2)CC1	GLP1R inv ag 7.1µM
CC(Oc1ccccc1)C(=O)N1CCN(S(=O)(=O)c2ccc(OC(F)(F)F)cc2)CC1 (stereo not given)	none
COc1ccc(Cc2c(-c3ccc(F)cc3)nc3ccc(Br)cn23)c(C)c1	BRCA1 expr up 8.9µM (no result: a7 integrin act)
COc1ccc(C2=NC3(CCCCCC3)N(CC(=O)Nc3cccc(Cl)c3)C2=O)cc1	GLP1R inv ag 11µM (no result: a7 integrin act, GLP1R ag, BRCA1 expr up)
O=C(NC1(Cc2ccccc2)CCN(CCCc2ccccc2)C1=O)c1ccccc1 (stereo not given)	GLP1R inv ag 11µM
CCCC1=Nc2cc(C(=O)NCCCOCC)ccc2Sc2ccccc21	none
COc1ccc(N2C(=O)c3ccccc3NC2c2ccc(OC)c(COc3ccccn3)c2)cc1 (stereo not given)	BRCA1 expr up 6.31µM
Nc1nonc1-c1noc(CCCN2C(=O)c3ccccc3C2=O)n1	BRCA1 expr up 4.47µM
Cc1nn(C)c2c1c(C(F)(F)F)cc(=O)n2CC(=O)Nc1ccc(F)cc1F	none (no result: a7 integrin act, GLP1R ag, BRCA1 expr up)
N/C(=N\OC(=O)COc1ccc(Cl)cc1Cl)c1ccccn1	GLP1R inv ag inconclusive, BRCA1 expr up inconclusive
Cn1nc(-c2ccccc2)cc1NC(=O)c1ccccc1	GLP1R inv ag inconclusive
CCN(CC)/[N+]([O-])=N/OCOC(=O)c1ccccc1OC(C)=O	none (no result: a7 integrin act, GLP1R inv ag, GLP1R ag, HEK293 tox)
Cc1ccc(OCC(=O)Nc2cccc(OCc3cc(=O)n4cccc(C)c4n3)c2)cc1C	none (no result: a7 integrin act, GLP1R ag, BRCA1 expr up)
CC(C)Cn1cnc2c(SCc3ccccc3F)nc(N)nc21	GLP1R ag inconclusive, BRCA1 expr up 5.6µM
COc1ccc(N(C)S(=O)(=O)c2cccc(C(=O)N3CCN(Cc4ccc5c(c4)OCO5)CC3)c2)cc1	GLP1R inv ag inconclusive
CCN(CC)S(=O)(=O)c1cccc(NC(=O)CN(C)C2CCCCC2)c1	GLP1R inv ag inconclusive
CCc1ccc(-c2cc(C)no2)cc1S(=O)(=O)N1CCCN(Cc2ccc(F)cc2)C1	GLP1R inv ag 2.5µM
O=Cc1ccc(C(=O)OCC(=O)N2CCCC2)cc1	a7 integrin act 2.5µM
Cc1ccccc1NC(=O)CSc1nc2ccccc2o1	a7 integrin act inconclusive, BRCA1 expr up 12.6µM
COc1ccc(F)c(CN2CCCC(CO)(Cc3cccc(Cl)c3)C2)c1 (stereo not given)	GLP1R inv ag inconclusive
COc1cc(OC)c(NC2c3ccccc3C(=O)N2c2cc(C)ccn2)cc1Cl (stereo not given)	none
FC(F)Oc1ccc(NC(=S)NC23CC4CC(CC(C4)C2)C3)cc1	GLP1R inv ag 4.5µM, HEK293 tox inconclusive
O=C(NCc1ccccn1)c1cc(-c2ccc(-c3ccccc3)cc2)nc2ccccc12	GLP1R inv ag 2µM
S=c1[nH]nc(Cn2cnc3ccccc32)n1-c1ccccc1	a7 integrin act 8.9µM
Cc1cccnc1CN1CCN(Cc2nc(C(c3ccccc3)c3ccccc3)no2)CC1	GLP1R inv ag 5µM
O=C(Nc1cccc(Cl)c1)Nc1cccc(Cl)c1	GLP1R inv ag inconclusive
C/C(CC(=O)Nc1ccc(C)c(Cl)c1)=N\NC(=O)c1ccncc1	GLP1R inv ag 10µM
O=C1CN(C(=O)c2ccccc2)C(c2ccccc2)c2cc(F)ccc2N1 (stereo not given)	none
CCNC(=O)C(=O)c1c(-c2ccccc2)[nH]c2ccccc12	none
COc1cccc(NC(=O)C(c2ccccc2)N2CCCCC2)c1 (stereo not given)	GLP1R inv ag inconclusive
COCCCNC(=O)CCCn1c(=O)c2cccn2c2ccccc21	none (no result: a7 integrin act, GLP1R ag, BRCA1 expr up)
O=C(CCl)N1N=C(c2ccco2)CC1c1ccco1 (stereo not given)	GLP1R inv ag 2.24µM, HEK293 tox inconclusive
O=C(CSc1ccc(Cl)cc1)N1CCN(c2c(Cl)cccc2[N+](=O)[O-])CC1	GLP1R inv ag 2.8µM
O=C(N/N=C/c1ccc(OC(F)F)cc1OC(F)F)c1ccc(Br)cc1	GLP1R inv ag inconclusive
COc1ccc(N2CCN(CC(O)COc3ccc(C)c(C)c3)CC2)cc1 (stereo not given)	a7 integrin act inconclusive, GLP1R inv ag inconclusive
Cc1ccc(-c2csc(N3CCC[C@@H]3C(=O)NCCn3c(C(F)(F)F)nc4ccccc43)n2)cc1	GLP1R inv ag inconclusive
Cc1ccc(Cn2c(C3CCCN3c3nc(C)cs3)nc3cc(C(F)(F)F)ccc32)cc1 (stereo not given)	GLP1R inv ag 10µM
Cc1nc(NC(=O)Nc2ccc(Cl)cc2)sc1C	BRCA1 expr up 5.6µM
Cc1cccc(Oc2ccc(S(=O)(=O)N3CCCCC3)cc2N)c1	GLP1R inv ag 10µM
CN(CC(=O)Nc1cccc(F)c1)C(=O)c1cc2c(s1)CCCCC2	GLP1R inv ag inconclusive
CC(C)[C@H](NC(=O)N1CCn2c1nc1ccccc12)C(=O)N[C@H](Cc1ccccc1)C(=O)O	none
CC(C)c1ccc(NC(=O)CSC2=Nc3ccccc3C3=NC(CC(=O)NC4CCCCC4)C(=O)N23)cc1 (stereo not given)	GLP1R inv ag 10µM (no result: a7 integrin act, GLP1R ag, BRCA1 expr up)
COc1ccccc1-c1ccc2c(c1)C(C)(Cc1cc(Cl)ccc1C(F)(F)F)C(=O)N2 (stereo not given)	GLP1R inv ag inconclusive, HEK293 tox inconclusive (no result: a7 integrin act)
O=S(=O)(c1ccc2ccccc2c1)n1nc(-c2ccco2)nc1NCc1cccc(Cl)c1	none (no result: a7 integrin act, GLP1R ag, BRCA1 expr up)
Cc1ccc(N2C(=O)N(CC(=O)Nc3cc(C)cc(C)c3)C(=O)C2C)cc1 (stereo not given)	GLP1R inv ag 3.98µM
Clc1cccc(CSc2ccc(-c3ccco3)nn2)c1	none
CCn1c(SCC(=O)N2CCCc3ccccc32)nc2ccccc2c1=O	GLP1R inv ag inconclusive
COc1cc(/C=C/c2nc3ccccc3nc2/C=C/c2cc(OC)c(OC)c(OC)c2)cc(OC)c1OC	none (no result: a7 integrin act, GLP1R inv ag, GLP1R ag, HEK293 tox)
COc1ccccc1CNc1nc(-c2ccco2)nn1S(=O)(=O)c1ccc(C)cc1	GLP1R inv ag inconclusive (no result: a7 integrin act, GLP1R ag, BRCA1 expr up)
C=Cc1ccc(CSc2nc(-c3ccc(Cl)cc3)nc3c2Cc2c(CO)cnc(C)c2O3)cc1	none (no result: a7 integrin act, GLP1R ag, BRCA1 expr up)
